From PubChem BioAssay
Calls of active or inactive are those of the source. Unless noted, no stated cut-off is given here; in the data, active means inhibition above about 30%; inactive means the rest.

biological target: Nuclear receptor coactivator 3 (Homo sapiens) (UniProt Q9Y6Q9); assay: SRC3 coactivator transcriptional activity inhibitors, confirmation, cell-based, luminescence, quadruplicate (AID 588792;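 active means mean inhibition over 43.08%, the solvent-only control mean plus 3 SD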;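 further: 0% = DMSO treated cells and 100% = gossypol at 36 µM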); conditions: HEK293 GAL4-SRC3 luciferase reporter, at 3.6 µM, hits give high values
Sequence (Q9Y6Q9 whole entry, looked up, the tested form may be a part): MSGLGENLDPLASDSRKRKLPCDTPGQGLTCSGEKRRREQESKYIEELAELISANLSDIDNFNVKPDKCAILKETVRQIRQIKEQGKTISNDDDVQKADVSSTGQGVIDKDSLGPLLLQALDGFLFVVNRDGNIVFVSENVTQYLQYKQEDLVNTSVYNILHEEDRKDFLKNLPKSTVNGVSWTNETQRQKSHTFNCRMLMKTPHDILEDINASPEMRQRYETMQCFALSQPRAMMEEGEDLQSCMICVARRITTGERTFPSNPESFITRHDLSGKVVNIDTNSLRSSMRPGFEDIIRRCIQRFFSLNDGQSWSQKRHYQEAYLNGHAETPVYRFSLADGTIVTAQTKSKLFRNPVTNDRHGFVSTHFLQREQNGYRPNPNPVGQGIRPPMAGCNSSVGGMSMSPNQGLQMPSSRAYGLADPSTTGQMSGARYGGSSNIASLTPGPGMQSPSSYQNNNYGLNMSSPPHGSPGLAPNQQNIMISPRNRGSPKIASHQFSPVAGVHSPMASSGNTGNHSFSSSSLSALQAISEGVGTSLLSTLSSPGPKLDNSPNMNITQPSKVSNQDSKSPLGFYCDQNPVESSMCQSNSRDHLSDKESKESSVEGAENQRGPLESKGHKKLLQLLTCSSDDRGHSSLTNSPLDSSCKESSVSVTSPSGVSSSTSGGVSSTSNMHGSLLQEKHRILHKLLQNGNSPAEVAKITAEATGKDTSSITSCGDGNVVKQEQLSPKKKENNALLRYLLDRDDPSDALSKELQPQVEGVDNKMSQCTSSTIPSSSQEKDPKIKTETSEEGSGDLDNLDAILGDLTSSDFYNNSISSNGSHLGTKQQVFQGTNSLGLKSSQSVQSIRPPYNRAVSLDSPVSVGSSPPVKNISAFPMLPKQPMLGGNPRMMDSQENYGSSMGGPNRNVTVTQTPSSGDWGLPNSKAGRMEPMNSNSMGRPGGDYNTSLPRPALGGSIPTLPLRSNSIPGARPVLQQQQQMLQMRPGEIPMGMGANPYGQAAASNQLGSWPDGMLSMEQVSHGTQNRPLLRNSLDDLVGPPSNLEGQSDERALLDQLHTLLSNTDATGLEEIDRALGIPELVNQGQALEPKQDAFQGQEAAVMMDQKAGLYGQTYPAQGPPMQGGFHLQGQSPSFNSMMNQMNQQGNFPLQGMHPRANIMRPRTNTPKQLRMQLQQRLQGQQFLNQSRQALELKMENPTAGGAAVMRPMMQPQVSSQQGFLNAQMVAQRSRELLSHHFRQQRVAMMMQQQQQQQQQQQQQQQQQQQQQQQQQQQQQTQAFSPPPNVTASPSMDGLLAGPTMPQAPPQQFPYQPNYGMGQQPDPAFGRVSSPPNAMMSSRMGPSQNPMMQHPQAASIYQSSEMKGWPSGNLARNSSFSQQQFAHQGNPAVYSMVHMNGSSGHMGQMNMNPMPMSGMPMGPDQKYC

Structure (SMILES)	inhibition
O=[N+]([O-])c1ccc(S(=O)(=O)CC2CSc3nc4ccccc4n32)cc1 (stereo not given)	15.6% (inactive)
CC1CCC(C(C)C)C(OC(=O)Cn2c(-c3ccc(Br)cc3)[n+](C)c3ccccc32)C1 (stereo not given)	3.76% (inactive)
COc1c(Cl)cc(Cl)cc1/C=C/C(=O)c1ccc(NC(=O)c2cccs2)cc1	48.7% (active)
O=C(Cc1ccccc1)N/N=C/c1cc(Br)cc(Cl)c1O	19.8% (inactive)
Cc1ccsc1C(=O)C1CCCN(Cc2cccn2-c2ccc(Cl)cn2)C1 (stereo not given)	-3.2% (inactive)
CN1CCCC(n2nc(Cc3ccc(Cl)cc3)c3ccccc3c2=O)CC1 (stereo not given)	10.3% (inactive)
O=C(C1CCC1)N1CCN(c2ccnc3cc(Cl)ccc23)CC1	17% (inactive)
CCOC(=O)CC/C(C)=N\N=C1\SC(CC(=O)O)C(=O)N1c1ccccc1 (stereo not given)	0.21% (inactive)
CC(=O)Nc1cccc(C(=O)/C=C/c2ccc(F)cc2)c1	1.7% (inactive)
O=C(Nc1sc2c(c1C(=O)O)CCCC2)c1ccc(F)cc1	0.98% (inactive)
O=C(c1ccccc1)N1CCN(Cc2c[nH]c3ccccc23)CC1	8.59% (inactive)
CCOC(=O)c1c(C)[nH]c2c1-c1ccccc1C(=O)C2=O	95.1% (active)
CCc1ccc(C(=O)COC(=O)c2cncc(Br)c2)cc1	10.2% (inactive)
Cc1ccc(C(=O)C[n+]2ccc(Cc3ccccc3)cc2)cc1	-4.6% (inactive)
COc1ccc(-c2cc(C(=O)N(C)Cc3ccc(OC)c(OC)c3OC)c3ccccc3n2)cc1OC	8.88% (inactive)
COc1ccc(-c2nc3c(c(SCC(=O)N4CCOCC4)n2)Cc2c(CO)cnc(C)c2O3)cc1	5.29% (inactive)
COc1ccc(C2OC(=O)CC2C(=O)NCc2ccc(F)cc2)cc1OC (stereo not given)	-5.31% (inactive)
O=C(Nc1nc2ccccc2s1)C1c2ccccc2Oc2ccccc21	39.2% (inactive)
O=C(Nc1sc2c(c1C(=O)O)CCCC2)c1ccc(Cl)cc1	30.9% (inactive)
CC(=O)N(Cc1ccc(F)cc1)C1=C(NCc2ccccc2)C(=O)c2ccccc2C1=O	30.9% (inactive)

Structure (SMILES)	inhibition
COC(=O)c1ccccc1NC1=C/C(=N\S(=O)(=O)c2cccs2)c2ccccc2C1=O	2.2% (inactive)
Brc1ccc(N=Nc2ccc3ccccc3n2)cc1	51.2% (active)
CC[N+](CC)(CC)CCOc1ccc(/C=C/c2ccccc2)cc1	3.27% (inactive)
OCCNCCOc1ccc(Cl)c(Cl)c1	5.72% (inactive)
CCN(CC)CCCNc1nc2cc(OC)c(OC)cc2c2nc(-c3cccnc3)nn12	-30.7% (inactive)
CCc1nc2ccccc2c(C(=O)OCC(=O)Nc2cccc(S(=O)(=O)N3CCOCC3)c2)c1C	1.17% (inactive)
COc1ccc(-c2ncncc2-c2ccc(Cl)cc2)c(O)c1	25.1% (inactive)
COc1ccc(/C=C/C(=O)C23CC4CC(CC(C4)C2)C3)cc1CN1CCOCC1	22.6% (inactive)
CC(C)CN=C(NS(=O)(=O)c1ccccc1)C(Cl)(Cl)Cl	24.3% (inactive)
COc1ccc(NC(=O)c2ccc(-c3ccccc3)cc2)cc1S(=O)(=O)N1CCOCC1	12% (inactive)
CCCCCCCNC(=O)C1(CC2CC(c3ccc(Cl)cc3)=NO2)CCN(C(=O)c2cc(OCC)c(OCC)c(OCC)c2)CC1 (stereo not given)	20.9% (inactive)
COc1ccc(C(C(=O)NC2CCCCC2)N(C(=O)CCl)c2ccc(Cl)cc2)cc1 (stereo not given)	54.1% (active)
CCn1cc(C(=O)NCc2ccccn2)c(=O)c2cc(F)c(N3CCN(C)CC3)cc21	-0.49% (inactive)
O=C(N/N=C/c1ccc(O)cc1O)c1ccc(NC(=O)C2CCCCC2)cc1	9.15% (inactive)
Cn1ncc2c(O/N=C(\N)c3ccc(C(F)(F)F)cc3)ncnc21	-12.9% (inactive)
Cc1ccc(NC(=O)c2cccc(S(=O)(=O)NCc3ccccc3)c2)nc1	-3.03% (inactive)
Cc1ccc(S(=O)(=O)Nc2ccc3c(c2)OCCO3)cc1C	24.1% (inactive)
CC1CCCCC12NC(=O)N(CC(=O)N1CCN(Cc3ccc(C#N)cc3)CC1)C2=O (stereo not given)	-3.89% (inactive)
COc1ccc(NC(=O)C2CCN(S(=O)(=O)c3ccc4c(c3)CC(C)N4C(C)=O)CC2)cc1OC (stereo not given)	9.24% (inactive)
O=C(Cc1ccccc1)Nc1cc(Cl)ccc1Sc1ccccc1	2.36% (inactive)

system: transactivating tegument protein VP16 (Human herpesvirus 1), Gal4-VP16 luciferase reporter; assay: VP16 transactivation inhibitors, counter-screen for SRC3 inhibitor project, cell-based, luminescence, high throughput (AID 588794); conditions: mammalian cells, VP16-driven luciferase reporter luminescence; at 3.6 µM; hits give high values

Structure (SMILES)	inhibition
O=[N+]([O-])c1ccc(S(=O)(=O)CC2CSc3nc4ccccc4n32)cc1 (stereo not given)	18.6% (inactive)
CC1CCC(C(C)C)C(OC(=O)Cn2c(-c3ccc(Br)cc3)[n+](C)c3ccccc32)C1 (stereo not given)	35.8% (active)
COc1c(Cl)cc(Cl)cc1/C=C/C(=O)c1ccc(NC(=O)c2cccs2)cc1	26.6% (inactive)
O=C(Cc1ccccc1)N/N=C/c1cc(Br)cc(Cl)c1O	16.4% (inactive)
Cc1ccsc1C(=O)C1CCCN(Cc2cccn2-c2ccc(Cl)cn2)C1 (stereo not given)	23.2% (inactive)
CN1CCCC(n2nc(Cc3ccc(Cl)cc3)c3ccccc3c2=O)CC1 (stereo not given)	2.25% (inactive)
O=C(C1CCC1)N1CCN(c2ccnc3cc(Cl)ccc23)CC1	6.97% (inactive)
CCOC(=O)CC/C(C)=N\N=C1\SC(CC(=O)O)C(=O)N1c1ccccc1 (stereo not given)	-4.68% (inactive)
CC(=O)Nc1cccc(C(=O)/C=C/c2ccc(F)cc2)c1	2.15% (inactive)
O=C(Nc1sc2c(c1C(=O)O)CCCC2)c1ccc(F)cc1	27.5% (inactive)
O=C(c1ccccc1)N1CCN(Cc2c[nH]c3ccccc23)CC1	-3.11% (inactive)
CCOC(=O)c1c(C)[nH]c2c1-c1ccccc1C(=O)C2=O	91.5% (active)
CCc1ccc(C(=O)COC(=O)c2cncc(Br)c2)cc1	7.77% (inactive)
Cc1ccc(C(=O)C[n+]2ccc(Cc3ccccc3)cc2)cc1	14.8% (inactive)
COc1ccc(-c2cc(C(=O)N(C)Cc3ccc(OC)c(OC)c3OC)c3ccccc3n2)cc1OC	6.51% (inactive)
COc1ccc(-c2nc3c(c(SCC(=O)N4CCOCC4)n2)Cc2c(CO)cnc(C)c2O3)cc1	-10.4% (inactive)
COc1ccc(C2OC(=O)CC2C(=O)NCc2ccc(F)cc2)cc1OC (stereo not given)	-5.19% (inactive)
O=C(Nc1nc2ccccc2s1)C1c2ccccc2Oc2ccccc21	21.4% (inactive)
O=C(Nc1sc2c(c1C(=O)O)CCCC2)c1ccc(Cl)cc1	50.5% (active)
CC(=O)N(Cc1ccc(F)cc1)C1=C(NCc2ccccc2)C(=O)c2ccccc2C1=O	31.9% (active)

Structure (SMILES)	inhibition
COC(=O)c1ccccc1NC1=C/C(=N\S(=O)(=O)c2cccs2)c2ccccc2C1=O	6.65% (inactive)
Brc1ccc(N=Nc2ccc3ccccc3n2)cc1	33.7% (active)
CC[N+](CC)(CC)CCOc1ccc(/C=C/c2ccccc2)cc1	5.91% (inactive)
OCCNCCOc1ccc(Cl)c(Cl)c1	2.08% (inactive)
CCN(CC)CCCNc1nc2cc(OC)c(OC)cc2c2nc(-c3cccnc3)nn12	39.4% (active)
CCc1nc2ccccc2c(C(=O)OCC(=O)Nc2cccc(S(=O)(=O)N3CCOCC3)c2)c1C	8.71% (inactive)
COc1ccc(-c2ncncc2-c2ccc(Cl)cc2)c(O)c1	22.8% (inactive)
COc1ccc(/C=C/C(=O)C23CC4CC(CC(C4)C2)C3)cc1CN1CCOCC1	6.66% (inactive)
CC(C)CN=C(NS(=O)(=O)c1ccccc1)C(Cl)(Cl)Cl	16.1% (inactive)
COc1ccc(NC(=O)c2ccc(-c3ccccc3)cc2)cc1S(=O)(=O)N1CCOCC1	34.6% (active)
CCCCCCCNC(=O)C1(CC2CC(c3ccc(Cl)cc3)=NO2)CCN(C(=O)c2cc(OCC)c(OCC)c(OCC)c2)CC1 (stereo not given)	0.73% (inactive)
COc1ccc(C(C(=O)NC2CCCCC2)N(C(=O)CCl)c2ccc(Cl)cc2)cc1 (stereo not given)	24.8% (inactive)
CCn1cc(C(=O)NCc2ccccn2)c(=O)c2cc(F)c(N3CCN(C)CC3)cc21	3.18% (inactive)
O=C(N/N=C/c1ccc(O)cc1O)c1ccc(NC(=O)C2CCCCC2)cc1	10.4% (inactive)
Cn1ncc2c(O/N=C(\N)c3ccc(C(F)(F)F)cc3)ncnc21	1.06% (inactive)
Cc1ccc(NC(=O)c2cccc(S(=O)(=O)NCc3ccccc3)c2)nc1	6.44% (inactive)
Cc1ccc(S(=O)(=O)Nc2ccc3c(c2)OCCO3)cc1C	-2.28% (inactive)
CC1CCCCC12NC(=O)N(CC(=O)N1CCN(Cc3ccc(C#N)cc3)CC1)C2=O (stereo not given)	6.63% (inactive)
COc1ccc(NC(=O)C2CCN(S(=O)(=O)c3ccc4c(c3)CC(C)N4C(C)=O)CC2)cc1OC (stereo not given)	5.82% (inactive)
O=C(Cc1ccccc1)Nc1cc(Cl)ccc1Sc1ccccc1	5.41% (inactive)
